# Source: PubChem BioAssay AID1159580 (chemical genetic matrix, 2015)
# Among all 5,500 compounds or so, about 2,000 (36%) were called active. Inconclusive results (about 18%) are left out. The list shows a part of the results. A number with no mark means an inactive call. No stated cut-off is given here; in the data, active means normalized growth mostly below about 0.91 (no sharp cut-off); inconclusive means no clear call, values can overlap the other calls; inactive means mostly above about 0.92.
# Assay: chemical genetic growth profiling, strain panel (AID 1159580);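 further: tested at 20 µM; growth read once vehicle control cultures reached saturation at 30 °C; 1 = growth at the plate median or of vehicle wells; lower values mean less growth of the strain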
# Settings: S. cerevisiae deletion strains, growth OD
structure (smiles),measurement,setting,value
C/C=C(/C)C(=O)OC1CCC2(C)C3CCC4C5(O)CC(O)C6(O)C(CN7CC(C)CCC7C6(C)O)C5(O)CC42OC13O (configuration not stated),normalized growth,"locus YAL021C, strain ccr4, hits give low values",0.955
same,normalized growth,"locus YAL026C, strain drs2, hits give low values",0.954
same,normalized growth,"locus YAL030W, strain snc1, hits give low values",1.01
same,normalized growth,"locus YBL061C, strain skt5, hits give low values",1.01
same,normalized growth,"locus YBR009C, strain hhf1, hits give low values",0.951
same,normalized growth,"locus YBR021W, strain FUR4, hits give low values",0.747 (active)
same,normalized growth,"locus YBR023C, strain chs3, hits give low values",0.992
same,normalized growth,"locus YBR171W, strain sec66, hits give low values",0.968
same,normalized growth,"locus YBR229C, strain ROT2, hits give low values",0.97
same,normalized growth,"locus YBR231C, strain swc5, hits give low values",0.991
same,normalized growth,"locus YBR279W, strain paf1, hits give low values",0.99
same,normalized growth,"locus YCL011C, strain gbp2, hits give low values",0.993
same,normalized growth,"locus YCL016C, strain dcc1, hits give low values",1.01
same,normalized growth,"locus YCL029C, strain bik1, hits give low values",0.979
same,normalized growth,"locus YCL069W, strain vba3, hits give low values",0.971
same,normalized growth,"locus YCR088W, strain abp1, hits give low values",0.993
same,normalized growth,"locus YDL005C, strain med2, hits give low values",1.01
same,normalized growth,"locus YDL035C, strain GPR1, hits give low values",0.922
same,normalized growth,"locus YDL040C, strain nat1, hits give low values",0.994
same,normalized growth,"locus YDL074C, strain BRE1, hits give low values",0.844
same,normalized growth,"locus YDL101C, strain DUN1, hits give low values",0.95
same,normalized growth,"locus YDL185W, strain tfp1, hits give low values",0.994
same,normalized growth,"locus YDL192W, strain arf1, hits give low values",0.96
same,normalized growth,"locus YDR001C, strain nth1, hits give low values",0.995
same,normalized growth,"locus YDR069C, strain doa4, hits give low values",1.01
same,normalized growth,"locus YDR101C, strain arx1, hits give low values",0.955
same,normalized growth,"locus YDR137W, strain rgp1, hits give low values",0.857
same,normalized growth,"locus YDR150W, strain NUM1, hits give low values",0.986
same,normalized growth,"locus YDR159W, strain sac3, hits give low values",0.974
same,normalized growth,"locus YDR162C, strain NBP2, hits give low values",0.942
same,normalized growth,"locus YDR195W, strain ref2",1.04
same,normalized growth,"locus YDR297W, strain sur2, hits give low values",0.982
same,normalized growth,"locus YDR318W, strain mcm21, hits give low values",0.964
same,normalized growth,"locus YDR334W, strain swr1, hits give low values",0.977
same,normalized growth,"locus YDR335W, strain msn5, hits give low values",0.999
same,normalized growth,"locus YDR388W, hits give low values",0.953
same,normalized growth,"locus YDR392W, strain spt3, hits give low values",0.95
same,normalized growth,"locus YDR502C, strain sam2, hits give low values",0.937
same,normalized growth,"locus YEL003W, strain gim4, hits give low values",0.993
same,normalized growth,"locus YEL037C, strain rad23, hits give low values",0.984
same,normalized growth,"locus YEL061C, strain CIN8 (second series), hits give low values",0.981
same,normalized growth,"locus YEL061C, strain CIN8, hits give low values",0.961
same,normalized growth,"locus YER015W, strain faa2, hits give low values",0.999
same,normalized growth,"locus YER016W, strain bim1, hits give low values",1.07
same,normalized growth,"locus YER110C, hits give low values",0.963
same,normalized growth,"locus YER111C, strain swi4, hits give low values",0.995
same,normalized growth,"locus YER155C, strain BEM2 (second series), hits give low values",0.969
same,normalized growth,"locus YER155C, strain BEM2, hits give low values",0.966
same,normalized growth,"locus YER167W, strain BCK2, hits give low values",0.852 (active)
same,normalized growth,"locus YFR010W, strain ubp6, hits give low values",0.969
same,normalized growth,"locus YGL078C, strain dbp3, hits give low values",0.989
same,normalized growth,"locus YGL086W, strain mad1, hits give low values",0.953
same,normalized growth,"locus YGL167C, strain pmr1, hits give low values",0.996
same,normalized growth,"locus YGL173C, strain kem1, hits give low values",0.998
same,normalized growth,"locus YGL227W, strain vid30, hits give low values",1
same,normalized growth,"locus YGL240W, strain doc1, hits give low values",0.988
same,normalized growth,"locus YGL248W, strain PDE1, hits give low values",0.928
same,normalized growth,"locus YGL253W, strain hxk2, hits give low values",1
same,normalized growth,"locus YGR135W, strain pre9, hits give low values",0.928
same,normalized growth,"locus YGR252W, strain gcn5, hits give low values",0.789
same,normalized growth,"locus YHR013C, strain ard1, hits give low values",0.995
same,normalized growth,"locus YHR027C, strain rpn1, hits give low values",1
same,normalized growth,"locus YHR030C, strain SLT2, hits give low values",0.982
same,normalized growth,"locus YHR079C, strain IRE1 (second series), hits give low values",0.972
same,normalized growth,"locus YHR094C, strain hxt1, hits give low values",0.971
same,normalized growth,"locus YHR129C, strain ARP1, hits give low values",0.955
same,normalized growth,"locus YHR142W, strain chs7, hits give low values",0.974
same,normalized growth,"locus YHR200W, strain rpn10, hits give low values",0.973
same,normalized growth,"locus YIL066C, strain RNR3, hits give low values",0.885
same,normalized growth,"locus YIL073C, strain SPO22, hits give low values",0.924
same,normalized growth,"locus YIL125W, strain kgd1, hits give low values",0.976
same,normalized growth,"locus YIR030C, strain dcg1, hits give low values",0.978
same,normalized growth,"locus YJL092W, strain hpr5, hits give low values",1
same,normalized growth,"locus YJL095W, strain BCK1 (second series), hits give low values",1
same,normalized growth,"locus YJL095W, strain BCK1, hits give low values",0.891
same,normalized growth,"locus YJL115W, strain asf1, hits give low values",0.985
same,normalized growth,"locus YJL129C, strain trk1, hits give low values",1
same,normalized growth,"locus YJL134W, strain LCB3, hits give low values",0.983
same,normalized growth,"locus YJL154C, strain vps35, hits give low values",0.989
same,normalized growth,"locus YJL164C, strain tpk1, hits give low values",0.996
same,normalized growth,"locus YJL166W, strain qcr8, hits give low values",0.994
same,normalized growth,"locus YJL168C, strain set2, hits give low values",0.976
same,normalized growth,"locus YJL187C, strain SWE1 (second series), hits give low values",0.943
same,normalized growth,"locus YJR043C, strain POL32, hits give low values",0.845 (active)
same,normalized growth,"locus YKL009W, strain mrt4, hits give low values",0.987
same,normalized growth,"locus YKL068W, hits give low values",0.961
same,normalized growth,"locus YKL085W, strain MDH1 (second series), hits give low values",0.948
same,normalized growth,"locus YKL085W, strain MDH1, hits give low values",0.948
same,normalized growth,"locus YKL160W, strain elf1, hits give low values",1.02
same,normalized growth,"locus YKL190W, strain CNB1, hits give low values",0.979
same,normalized growth,"locus YKR001C, strain vps1, hits give low values",0.821 (active)
same,normalized growth,"locus YKR026C, strain gcn3, hits give low values",0.988
same,normalized growth,"locus YKR091W, strain srl3, hits give low values",1.01
same,normalized growth,"locus YLL001W, strain dnm1, hits give low values",0.985
same,normalized growth,"locus YLL026W, hits give low values",1
same,normalized growth,"locus YLL041C, strain sdh2, hits give low values",0.991
same,normalized growth,"locus YLR027C, strain aat2, hits give low values",1
same,normalized growth,"locus YLR039C, strain RIC1, hits give low values",0.889
same,normalized growth,"locus YLR058C, strain SHM2, hits give low values",0.949
same,normalized growth,"locus YLR102C, strain apc9, hits give low values",0.972
same,normalized growth,"locus YLR221C, strain rsa3, hits give low values",0.968
same,normalized growth,"locus YLR258W, strain gsy2, hits give low values",0.998
same,normalized growth,"locus YLR262C, strain YPT6 (second series), hits give low values",0.82 (active)
same,normalized growth,"locus YLR262C, strain YPT6, hits give low values",1
same,normalized growth,"locus YLR268W, strain sec22, hits give low values",0.938
same,normalized growth,"locus YLR320W, strain mms22, hits give low values",0.959
same,normalized growth,"locus YLR330W, strain CHS5, hits give low values",0.902 (active)
same,normalized growth,"locus YLR342W, strain FKS1 (second series), hits give low values",0.715 (active)
same,normalized growth,"locus YLR342W, strain FKS1, hits give low values",1
same,normalized growth,"locus YLR357W, strain rsc2, hits give low values",1.02
same,normalized growth,"locus YLR370C, strain arc18, hits give low values",0.994
same,normalized growth,"locus YLR371W, strain rom2, hits give low values",0.985
same,normalized growth,"locus YLR384C, strain iki3, hits give low values",0.991
same,normalized growth,"locus YLR418C, strain cdc73, hits give low values",0.705 (active)
same,normalized growth,"locus YML016C, strain PPZ1, hits give low values",0.969
same,normalized growth,"locus YML032C, strain rad52, hits give low values",0.935
same,normalized growth,"locus YML120C, strain ndi1, hits give low values",0.997
same,normalized growth,"locus YML124C, strain tub3, hits give low values",0.97
same,normalized growth,"locus YMR058W, strain fet3, hits give low values",0.993
same,normalized growth,"locus YMR078C, strain ctf18, hits give low values",0.968
same,normalized growth,"locus YMR125W, strain sto1, hits give low values",0.991
same,normalized growth,"locus YMR129W, hits give low values",1
same,normalized growth,"locus YMR205C, strain PFK2, hits give low values",0.986
same,normalized growth,"locus YMR223W, strain ubp8, hits give low values",0.957
same,normalized growth,"locus YMR231W, strain pep5, hits give low values",1
same,normalized growth,"locus YMR263W, strain SAP30, hits give low values",0.943
same,normalized growth,"locus YMR307W, strain GAS1, hits give low values",0.626
same,normalized growth,"locus YNL067W, strain RPL9B, hits give low values",0.962
same,normalized growth,"locus YNL071W, strain lat1, hits give low values",0.98
same,normalized growth,"locus YNL209W, strain ssb2, hits give low values",0.997
same,normalized growth,"locus YNL233W, strain BNI4, hits give low values",0.908
same,normalized growth,"locus YNL248C, strain rpa49, hits give low values",0.973
same,normalized growth,"locus YNL250W, strain rad50, hits give low values",0.992
same,normalized growth,"locus YNL271C, strain bni1, hits give low values",0.996
same,normalized growth,"locus YNL298W, strain CLA4, hits give low values",0.967
same,normalized growth,"locus YNL307C, strain MCK1, hits give low values",0.83 (active)
same,normalized growth,"locus YNL322C, strain KRE1 (second series), hits give low values",1.03
same,normalized growth,"locus YNL322C, strain KRE1, hits give low values",0.947
same,normalized growth,"locus YNR049C, strain mso1, hits give low values",1.02
same,normalized growth,"locus YNR052C, strain pop2, hits give low values",1.02
same,normalized growth,"locus YOL006C, strain TOP1, hits give low values",0.627
same,normalized growth,"locus YOL012C, strain htz1",0.727
same,normalized growth,"locus YOL147C, strain pex11, hits give low values",0.96
same,normalized growth,"locus YOR001W, strain rrp6, hits give low values",0.937
same,normalized growth,"locus YOR061W, strain CKA2, hits give low values",0.975
same,normalized growth,"locus YOR069W, strain VPS5, hits give low values",0.981
same,normalized growth,"locus YOR070C, strain gyp1, hits give low values",0.987
same,normalized growth,"locus YOR080W, strain dia2, hits give low values",1
same,normalized growth,"locus YOR083W, strain WHI5, hits give low values",1.03
same,normalized growth,"locus YOR106W, strain vam3, hits give low values",1.02
same,normalized growth,"locus YOR136W, strain idh2, hits give low values",0.979
same,normalized growth,"locus YOR144C, strain elg1, hits give low values",0.963
same,normalized growth,"locus YOR184W, strain ser1, hits give low values",0.815 (active)
same,normalized growth,"locus YOR265W, strain rbl2, hits give low values",0.984
same,normalized growth,"locus YOR270C, strain vph1, hits give low values",0.94
same,normalized growth,"locus YOR290C, strain snf2, hits give low values",1.03
same,normalized growth,"locus YOR316C, strain cot1, hits give low values",0.969
same,normalized growth,"locus YPL051W, strain arl3, hits give low values",1.02
same,normalized growth,"locus YPL055C, strain LGE1, hits give low values",0.877
same,normalized growth,"locus YPL078C, strain atp4, hits give low values",1.01
same,normalized growth,"locus YPL106C, strain sse1, hits give low values",1.01
same,normalized growth,"locus YPL240C, strain hsp82, hits give low values",0.988
same,normalized growth,"locus YPR119W, strain clb2, hits give low values",0.969
same,normalized growth,"locus YPR141C, strain kar3, hits give low values",0.978
same,normalized growth,"locus YPR163C, strain tif3, hits give low values",0.964
same,normalized growth,"locus YPR167C, strain met16, hits give low values",0.967
same,normalized growth,"strain wtn01, hits give low values",0.949
